For assay [1], the target named is Lysosomal acid glucosylceramidase (Homo sapiens) (UniProt P04062). In words: Glucocerebrosidase-p2 (AID 348; in the data active = potency below about 10 µM; also: potency is read from the fitted curve at half-maximal effect). The following applies: purified GBA, blue fluorogenic substrate, 40 min. The essentials:
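Normal human glucocerebrosidase (0.2 nM) with blue fluorogenic substrate (80 uM final) in citrate/phosphate pH 5.9 with 10mM sodium taurocholate, 0.01% tween-20; 40 min RT, NaOH/glycine stop; fluorescence Ex 365/Em 440; AC50 from a titration from 0.6 nM upwards.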

A short description of assay [2]: AP1 Signaling Pathway (AID 357; active = well fitted curve in either direction with a large enough effect, not every such curve was filed as active; also: % is scaled to controls: 0 for no effect and ±100 for the full control effect). As to conditions: ME-180 AP-1-bla reporter, EGF-induced, beta-lactamase ratio, 5 h; at 7.69 µM (top of the series) unless noted. In a few lines:
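AP-1-bla ME-180 cells with beta-lactamase reporter under AP-1 response element, stimulated with EC50 EGF; compounds titrated, 5 hours at 37 degrees Celsius. CCF4 read at 460/530 nm ratio; positive and negative modulators judged by AC50.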

Assay [3] is described as follows: Stat Signaling Pathway (AID 446; active = well fitted curve in either direction with a large enough effect, not every such curve was filed as active;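 also: ME-180 cervical cancer cells given 40 pM IL-6 alongside compound; SIE-controlled beta-lactamase reporter measured as 460/530 nm FRET emission ratio; % is scaled to controls: 0 for no effect and ±100 for the full control effect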). In a few lines:
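Emission at 460 and 530 nm (excitation 405 nm) reports SIE-controlled beta-lactamase in ME-180 cells. Cells received compound with 40 pM IL-6 for 5 hrs at 37 C; data scaled between 300 pM IL-6 and 125 nM JAK-inhibitor controls.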

In assay [4] the target is Glucocorticoid receptor (Homo sapiens) (UniProt P04150). Put plainly: GR-EFC Redistribution (AID 451; calls by dose curve; also: potency is read from the fitted curve at half-maximal effect). The following applies: CHO-K1 GR-EFC translocation, beta-gal luminescence, 2 h. In a few lines: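 CHO-K1 cells stably expressing nuclear-localized β-gal enzyme acceptor and GR fused C-terminally to the enzyme donor fragment; ligand-driven nuclear translocation restores β-gal by complementation. Compounds titrated up to 46 uM final, 2 h at 37 °C; luminescence read.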

In assay [5] the target is 3',5'-cyclic-AMP phosphodiesterase 4B (Homo sapiens) (UniProt Q07343). Put plainly: qHTS Assay for Inhibitors of PDE-IV (AID 607; active = well fitted activation curve with a large enough effect in the main read-out, with a control signal flat, not every such curve was filed as active; also: % of control where 0% means no effect). In a few lines:
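The readout is membrane depolarisation from a cAMP-sensing CNG channel, detected with a potential dye at ex 535/em 590. Cells were HEK293-derived (endogenous PDE-IV) at 1000 cells/well, titrated up to 22.9 uM final.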

For assay [6], the target named is Rap guanine nucleotide exchange factor 3 (Homo sapiens) (UniProt O95398). Put plainly: Confirmatory qHTS for antagonist of cAMP-regulated guanine nucleotide exchange factor 3 (EPAC1) (AID 1645880).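 Also: plate controls were DMSO only for no effect and full effect of the ATA control for full effect; nearly all actives have a fitted effect of over 55% in size.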 As to conditions: EPAC1 Rap1B-BODIPY-GDP exchange, fluorescence; activity, negative = inhibition: at 115 µM (top of the series). The essentials: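 Released BODIPY-GDP fluoresces less than Rap1-bound BODIPY-GDP; the signal is followed at 480/540 nm at 5-min intervals over 30 min, after 5 min at room temperature. Reactions contain 100 nM EPAC1, 250 nM RAP1B-BODIPY-GDP and 50 uM GDP; results are normalized to ATA and DMSO.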
In general terms: Quantitative high-throughput screening tests each substance at several concentrations.

For assay [7] the target is unchanged. In words: Confirmatory qHTS for agonist of cAMP-regulated guanine nucleotide exchange factor 3 (EPAC1) (AID 1645881).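 Also: EPAC1 catalysed release of BODIPY-GDP from Rap1B seen as fluorescence loss; 100% = effect of cAMP agonist control; nearly all actives have a fitted effect of over 75% in size.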
The target in assay [8] is Rap guanine nucleotide exchange factor 4 (Homo sapiens) (UniProt Q8WZA2). Put plainly: Confirmatory qHTS for agonist of cAMP-regulated guanine nucleotide exchange factor 4 (EPAC2) (AID 1645884).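 Also: nucleotide exchange releases bodipy-GDP from Rap1 and this lowers its fluorescence; % is scaled to controls: 0 for no effect and ±100 for the full control effect; nearly all actives have a fitted effect of over 65% in size.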
Assay [9] shares this target. Put plainly: Confirmatory qHTS for antagonist of cAMP-regulated guanine nucleotide exchange factor 4 (EPAC2) (AID 1645885). Also: nearly all actives have a fitted effect of over 25% in size. Also: potency is read from the fitted curve at half-maximal effect.
In assay [10] the target is Tumor susceptibility gene 101 protein (Homo sapiens) (UniProt Q99816). In words: qHTS Assay for Iinhibitors of HIV-1 Budding by Blocking the Interaction of PTAP/TSG101: Hit Validation (AID 651600). Also: % is scaled to controls: 0 for no effect and ±100 for the full control effect; nearly all actives have a fitted effect of over 70% in size. In a few lines:
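Measuring PTAP–Tsg101 interaction by FP: protein at 10 uM and fluorescent peptide at 50 nM (final), buffer 10 mM HEPES pH 7.5 with 0.15 M NaCl, 3 mM EDTA, 0.1 mM TCEP, 0.01% Tween 20; 20 min incubation, r.t.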

The target in assay [11] is Rap guanine nucleotide exchange factor 3 (Homo sapiens) (UniProt O95398). Put plainly: Counterscreen qHTS for agonist of cAMP-regulated guanine nucleotide exchange factor 3 (EPAC1) (AID 1645889). Also: % of control where 0% means no effect; nearly all actives have a fitted effect of over 40% in size. The essentials:
(§1)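 Measured: fluorescence of BODIPY-GDP bound to Rap1B, which falls as exchange proceeds. Conditions include 50 uM competing GDP, 5 and 30 min reads, and a later cAMP challenge for antagonist detection.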

Assay [12] concerns the target Cytochrome P450 1A2 (Homo sapiens) (UniProt P05177). In words: p450-cyp1a2 (AID 410; calls by dose curve; also: potency is read from the fitted curve at half-maximal effect). In a few lines: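 Read-out is luminescence from luciferin produced by CYP1A2 demethylation of Luciferin-ME (100uM, at Km). Detection reagent stopped the 60 min NADPH-dependent reaction; signals were normalized to 57 uM furafylline.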
Assay [13] concerns the target Mitogen-activated protein kinase 10 (Mus musculus) (UniProt Q61831). Put plainly: JNK3 AlphaScreen Assay (AID 530; active = well fitted curve in either direction with a large enough effect, not every such curve was filed as active;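 also: kinase came from lysate of stimulated human HepG2 cells; signal reports phosphorylation of biotinylated GST-cJun 1-79 at Ser73 with 10 µM ATP; % is scaled to controls: 0 for no effect and ±100 for the full control effect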). The essentials:
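Biotinylated GST-cJun(1-79) served as substrate for JNK3 in HepG2 lysates stimulated with IL-1beta and TNF-alpha. ATP was 10 uM final, pH 7.6. Ser73 phosphorylation was quantified by AlphaScreen (680 nm excitation).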

In assay [14] the target is Cytochrome P450 2C9 (Homo sapiens) (UniProt P11712). Put plainly: qHTS Assay for Inhibitors and Substrates of Cytochrome P450 2C9 (AID 883). Also: potency is read from the fitted curve at half-maximal effect; nearly all actives have a fitted effect of over 60% in size. The essentials: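 CYP2C9 deoxyluciferin hydroxylation, 37C, 60 min with NADPH regeneration; 10nM enzyme, 100uM Luciferin-H (KM). Glo detection reagent stopped reaction; luminescence normalized to sulphaphenazole (57uM) full inhibition.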

For assay [15], the target named is Cytochrome P450 3A4 (Homo sapiens) (UniProt P08684). Put plainly: qHTS Assay for Activators of Cytochrome P450 3A4 (AID 885). Also: nearly all actives have a fitted effect of over 65% in size. In a few lines: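 Activators are scored by enhanced luminescence from CYP3A4 conversion of luciferin-PPXE (25uM, equal to KM) to luciferin, after 60 min at RT with an NADPH-regenerating system.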
The target of assay [16] is Cytochrome P450 2C19 (Homo sapiens) (UniProt P33261). In words: qHTS Assay for Inhibitors and Substrates of Cytochrome P450 2C19 (AID 899). Also: potency is read from the fitted curve at half-maximal effect; nearly all actives have a fitted effect of over 60% in size. The essentials:
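In 50mM KPO4, the reaction held 5nM enzyme and KM-level (10uM) Luciferin-H EGE; it ran 60 min at 37C after NADPH regeneration and a 10 min compound preincubation. Luminescence values were scaled to 57uM ketoconazole as complete inhibition.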

For assay [17], the target named is DNA dC->dU-editing enzyme APOBEC-3G (Homo sapiens) (UniProt Q9HC16). Put plainly: qHTS for inhibitors of Vif-A3G interactions: Validation (AID 588379). Also: 0% is about no effect. The essentials:
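Yellow fluorescence (Ex 488, Em 500-530) of Vif-coexpressing HeLa A3G-eYFP cells, scanned by Acumen cytometer, reports blocked A3G degradation. Cells plated at 700/well overnight at 37 deg C before compound addition, then a further overnight compound incubation at 37 deg C.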

The nature of assay [18]: NFAT Signaling Pathway (AID 444; active = well fitted curve in either direction with a large enough effect, not every such curve was filed as active;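 also: carbachol stimulus at about its EC50 of 1 µM final; % is scaled to controls: 0 for no effect and ±100 for the full control effect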). The following applies: Jurkat NFAT-bla M1, carbachol, beta-lactamase ratio, 5 h; at 7.69 µM (top of the series) unless noted. The essentials: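 Jurkat cells carrying an NFAT-driven β-lactamase reporter and co-transfected muscarinic M1 receptor were treated with compound plus carbachol (1 uM final, an EC50 level) for 5 h at 37 °C. CCF4 loading followed for 1 h at RT; 460/530 nm ratio gave %activity.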

Assay [19] deals with Glucocorticoid receptor (Homo sapiens) (UniProt P04150). Put plainly: GR-GFP Redistribution (AID 450;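 active = compounds whose dose series gives a full or clear partial fitted curve of increased nuclear translocation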; also: potency is read from the fitted curve at half-maximal effect). As to conditions: U2OS GR-GFP nuclear translocation, laser cytometry, 2 h.
The target in assay [20] is Rap guanine nucleotide exchange factor 3 (Homo sapiens) (UniProt O95398). In words: Counterscreen qHTS for antagonist of cAMP-regulated guanine nucleotide exchange factor 3 (EPAC1) (AID 1645888). Also: % of control where 0% means no effect. In a few lines:
as §1
(Counterscreens check selectivity or assay interference.)

A short description of assay [21]: qHTS Assay for Identification of Small Molecule Agonists for Hypoxia Response Element Signaling Pathway (AID 914; active = well fitted activation curve with a large enough effect in the signal ratio, with a control signal flat, not every such curve was filed as active; the % refers to the signal ratio; also: potency is read from the fitted curve at half-maximal effect). The following applies: ME-180 (cervical carcinoma) HRE-bla reporter, beta-lactamase ratio, CoCl2, 17 h; activation: hits give high values. In a few lines: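 In Opti-MEM containing 0.5% dialyzed FBS and 10 mM HEPES, ME-180 HRE-bla cells received a compound titration and EC50 CoCl2. They were incubated 17 hours, then CCF4-loaded 2.5 hours at room temperature before ratio reading.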

The target in assay [22] is Dual specificity protein kinase CLK4 (Homo sapiens) (UniProt Q9HAZ1). Put plainly: qHTS Assay for Inhibitors of CDC-like Kinase 4 (Kinase-Glo Assay) (AID 1770). Also: % is scaled to controls: 0 for no effect and ±100 for the full control effect; nearly all actives have a fitted effect of over 65% in size. In a few lines:
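Clk4 25 nM, RS peptide 100 uM, ATP 1 uM, pH 7.5 Tris, 10 mM MgCl2, 2.5 mM DTT; 4.5 h RT; ATP depletion read by Kinase-Glo luminescence.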

Assay [23] has the same target. In words: qHTS Assay for Inhibitors of CDC-like Kinase 4 (ADP-FP Assay) (AID 1795).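 Also: recombinant human CLK4 phosphorylating RS repeat peptide at 1 µM ATP; % is scaled to controls: 0 for no effect and ±100 for the full control effect; nearly all actives have a fitted effect of over 60% in size.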 The essentials: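 Kinase activity was followed as ADP output, converted from fluorescence polarization with a calibration curve. Reactions ran one hour at low ATP (1 uM) with RS peptide substrate.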

Values without a mark were called inactive. Records with an inconclusive call do not appear. Active and inactive are the calls of the source. Unless noted, calls follow the shape of the dose curve; as a rule, active = well fitted curve in the direction sought with a large enough effect; inconclusive = small, poorly fitted or top-dose-only effect, or another doubt; inactive = no such curve, though single readings can be large; an effect the other way counts as inactive or inconclusive.

Cytochrome P450 3A4 (Homo sapiens), sequence (P08684 whole entry, looked up): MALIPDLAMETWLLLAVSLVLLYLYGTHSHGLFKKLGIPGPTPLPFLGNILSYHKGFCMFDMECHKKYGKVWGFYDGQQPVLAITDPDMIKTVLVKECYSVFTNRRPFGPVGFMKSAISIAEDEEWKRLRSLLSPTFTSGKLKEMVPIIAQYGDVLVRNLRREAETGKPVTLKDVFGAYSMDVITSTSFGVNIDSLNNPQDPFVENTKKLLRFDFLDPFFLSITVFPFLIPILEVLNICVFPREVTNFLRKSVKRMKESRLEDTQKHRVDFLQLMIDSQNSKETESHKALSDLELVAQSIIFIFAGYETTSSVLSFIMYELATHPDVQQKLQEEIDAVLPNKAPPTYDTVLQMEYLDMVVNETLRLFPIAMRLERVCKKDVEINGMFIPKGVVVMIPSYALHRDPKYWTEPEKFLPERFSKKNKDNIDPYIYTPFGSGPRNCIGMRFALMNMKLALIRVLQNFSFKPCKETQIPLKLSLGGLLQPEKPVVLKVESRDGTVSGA
Rap guanine nucleotide exchange factor 4 (Homo sapiens), sequence (Q8WZA2 whole entry, looked up): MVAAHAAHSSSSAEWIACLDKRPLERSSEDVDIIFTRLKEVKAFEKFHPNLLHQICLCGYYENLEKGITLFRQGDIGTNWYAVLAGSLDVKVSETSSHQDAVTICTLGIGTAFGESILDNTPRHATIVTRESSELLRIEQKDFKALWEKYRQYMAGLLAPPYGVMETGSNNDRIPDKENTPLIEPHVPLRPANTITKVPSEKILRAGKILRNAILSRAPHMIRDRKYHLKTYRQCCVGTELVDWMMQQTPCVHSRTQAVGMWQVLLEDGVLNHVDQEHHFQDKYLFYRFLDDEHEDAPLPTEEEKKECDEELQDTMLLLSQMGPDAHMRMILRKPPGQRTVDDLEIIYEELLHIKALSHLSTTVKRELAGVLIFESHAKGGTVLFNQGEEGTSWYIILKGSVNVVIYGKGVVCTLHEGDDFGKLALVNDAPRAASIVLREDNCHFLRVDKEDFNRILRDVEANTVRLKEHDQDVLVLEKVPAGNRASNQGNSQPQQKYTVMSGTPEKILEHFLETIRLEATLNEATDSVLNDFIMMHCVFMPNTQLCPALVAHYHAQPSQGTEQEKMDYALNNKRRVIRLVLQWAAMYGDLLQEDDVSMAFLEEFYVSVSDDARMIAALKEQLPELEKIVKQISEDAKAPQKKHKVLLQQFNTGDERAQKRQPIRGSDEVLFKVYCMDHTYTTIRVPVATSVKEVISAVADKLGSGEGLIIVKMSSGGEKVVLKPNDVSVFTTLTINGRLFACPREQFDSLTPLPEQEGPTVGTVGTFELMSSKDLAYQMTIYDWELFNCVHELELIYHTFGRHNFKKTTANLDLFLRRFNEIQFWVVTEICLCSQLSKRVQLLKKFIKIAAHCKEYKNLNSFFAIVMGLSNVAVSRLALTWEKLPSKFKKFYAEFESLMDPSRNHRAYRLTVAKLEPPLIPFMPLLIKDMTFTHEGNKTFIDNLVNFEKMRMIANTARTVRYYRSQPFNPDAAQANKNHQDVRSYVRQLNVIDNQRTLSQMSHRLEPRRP
Lysosomal acid glucosylceramidase (Homo sapiens), sequence (P04062 whole entry, looked up): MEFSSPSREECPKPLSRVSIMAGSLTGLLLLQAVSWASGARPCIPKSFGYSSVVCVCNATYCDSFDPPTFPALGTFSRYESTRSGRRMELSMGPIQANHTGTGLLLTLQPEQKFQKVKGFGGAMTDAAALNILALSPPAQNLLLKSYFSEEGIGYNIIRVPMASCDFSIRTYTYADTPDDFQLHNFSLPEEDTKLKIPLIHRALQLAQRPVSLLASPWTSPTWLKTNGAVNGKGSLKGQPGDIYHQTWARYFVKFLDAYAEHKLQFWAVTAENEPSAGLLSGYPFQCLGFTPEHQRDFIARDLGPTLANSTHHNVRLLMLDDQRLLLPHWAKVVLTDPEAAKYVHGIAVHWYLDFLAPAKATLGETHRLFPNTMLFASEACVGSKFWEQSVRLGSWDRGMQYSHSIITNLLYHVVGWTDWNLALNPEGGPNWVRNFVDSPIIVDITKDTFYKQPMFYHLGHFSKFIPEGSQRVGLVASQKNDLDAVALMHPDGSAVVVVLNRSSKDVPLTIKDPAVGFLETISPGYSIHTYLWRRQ
Glucocorticoid receptor (Homo sapiens), sequence (P04150 whole entry, looked up, the tested form may be a part): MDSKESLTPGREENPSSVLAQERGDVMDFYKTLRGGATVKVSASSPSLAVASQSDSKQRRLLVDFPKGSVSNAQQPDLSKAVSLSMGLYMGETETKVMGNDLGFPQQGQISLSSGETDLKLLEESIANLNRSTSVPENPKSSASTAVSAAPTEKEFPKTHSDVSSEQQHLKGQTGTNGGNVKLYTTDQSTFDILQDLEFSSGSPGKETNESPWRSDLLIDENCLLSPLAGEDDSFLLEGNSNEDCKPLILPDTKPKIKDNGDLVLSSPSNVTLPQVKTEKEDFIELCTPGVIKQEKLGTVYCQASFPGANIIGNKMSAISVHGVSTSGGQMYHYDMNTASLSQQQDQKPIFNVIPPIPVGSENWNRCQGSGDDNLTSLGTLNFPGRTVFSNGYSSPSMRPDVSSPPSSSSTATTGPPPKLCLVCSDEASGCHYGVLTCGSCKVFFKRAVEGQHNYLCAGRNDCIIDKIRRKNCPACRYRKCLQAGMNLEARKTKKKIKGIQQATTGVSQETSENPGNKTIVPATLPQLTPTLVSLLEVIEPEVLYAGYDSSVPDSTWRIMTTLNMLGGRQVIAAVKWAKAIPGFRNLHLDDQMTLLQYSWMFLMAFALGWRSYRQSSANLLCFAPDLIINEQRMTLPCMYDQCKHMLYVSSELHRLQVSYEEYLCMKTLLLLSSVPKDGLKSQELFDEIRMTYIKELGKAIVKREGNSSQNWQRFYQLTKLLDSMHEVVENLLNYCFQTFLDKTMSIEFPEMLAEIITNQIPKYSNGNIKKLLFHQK
Cytochrome P450 1A2 (Homo sapiens), sequence (P05177 whole entry, looked up): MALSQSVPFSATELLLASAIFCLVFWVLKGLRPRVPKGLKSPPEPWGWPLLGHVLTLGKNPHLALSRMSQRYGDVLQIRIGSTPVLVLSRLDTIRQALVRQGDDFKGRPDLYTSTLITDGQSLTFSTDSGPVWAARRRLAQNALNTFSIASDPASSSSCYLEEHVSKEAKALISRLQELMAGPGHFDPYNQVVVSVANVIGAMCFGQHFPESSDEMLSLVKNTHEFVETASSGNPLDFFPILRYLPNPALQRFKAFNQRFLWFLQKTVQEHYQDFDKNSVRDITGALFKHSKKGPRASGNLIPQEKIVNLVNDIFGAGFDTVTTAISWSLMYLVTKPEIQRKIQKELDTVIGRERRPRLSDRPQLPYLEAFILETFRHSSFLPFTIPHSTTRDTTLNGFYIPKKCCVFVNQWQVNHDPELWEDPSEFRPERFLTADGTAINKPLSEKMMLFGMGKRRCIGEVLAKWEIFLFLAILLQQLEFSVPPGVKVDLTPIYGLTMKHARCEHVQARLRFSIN
Rap guanine nucleotide exchange factor 3 (Homo sapiens), sequence (O95398 whole entry, looked up): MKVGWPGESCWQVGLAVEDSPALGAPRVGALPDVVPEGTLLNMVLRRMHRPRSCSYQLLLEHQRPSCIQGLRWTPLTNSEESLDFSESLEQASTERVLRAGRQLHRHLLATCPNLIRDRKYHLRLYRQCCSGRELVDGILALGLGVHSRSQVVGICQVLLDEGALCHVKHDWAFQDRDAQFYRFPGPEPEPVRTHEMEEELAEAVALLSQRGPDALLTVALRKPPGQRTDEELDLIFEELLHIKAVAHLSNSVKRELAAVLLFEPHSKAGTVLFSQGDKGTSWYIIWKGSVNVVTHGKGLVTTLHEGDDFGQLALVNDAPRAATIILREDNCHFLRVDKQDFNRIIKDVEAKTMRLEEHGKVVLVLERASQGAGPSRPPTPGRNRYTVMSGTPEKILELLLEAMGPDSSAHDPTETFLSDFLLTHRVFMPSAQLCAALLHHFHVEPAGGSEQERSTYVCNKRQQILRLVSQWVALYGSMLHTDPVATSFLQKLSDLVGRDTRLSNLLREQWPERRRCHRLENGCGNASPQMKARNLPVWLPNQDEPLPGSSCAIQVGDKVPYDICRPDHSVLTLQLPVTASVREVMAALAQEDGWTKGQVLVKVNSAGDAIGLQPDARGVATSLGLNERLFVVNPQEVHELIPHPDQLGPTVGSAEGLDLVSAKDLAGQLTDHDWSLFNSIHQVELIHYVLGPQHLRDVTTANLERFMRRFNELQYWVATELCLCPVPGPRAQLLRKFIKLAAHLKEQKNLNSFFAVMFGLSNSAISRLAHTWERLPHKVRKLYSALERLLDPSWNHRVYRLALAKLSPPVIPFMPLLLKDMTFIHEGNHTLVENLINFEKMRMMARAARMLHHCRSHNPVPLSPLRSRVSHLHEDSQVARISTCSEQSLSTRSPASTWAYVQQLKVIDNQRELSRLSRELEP
Dual specificity protein kinase CLK4 (Homo sapiens), sequence (Q9HAZ1 whole entry, looked up): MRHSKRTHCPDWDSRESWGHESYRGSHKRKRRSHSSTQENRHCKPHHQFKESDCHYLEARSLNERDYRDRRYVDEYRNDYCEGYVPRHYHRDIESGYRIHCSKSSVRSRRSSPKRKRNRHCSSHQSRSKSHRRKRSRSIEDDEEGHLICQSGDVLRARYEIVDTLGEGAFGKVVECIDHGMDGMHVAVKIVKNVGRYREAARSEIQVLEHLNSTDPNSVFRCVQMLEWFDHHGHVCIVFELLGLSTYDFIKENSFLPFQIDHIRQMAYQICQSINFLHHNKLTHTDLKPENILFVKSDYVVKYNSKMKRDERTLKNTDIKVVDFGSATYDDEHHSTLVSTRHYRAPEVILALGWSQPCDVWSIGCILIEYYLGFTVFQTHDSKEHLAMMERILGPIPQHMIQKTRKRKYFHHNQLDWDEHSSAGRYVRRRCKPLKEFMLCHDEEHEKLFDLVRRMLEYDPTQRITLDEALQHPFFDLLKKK

As for `O=C(c1ccco1)N1CCC2(CC1)CN(c1cccc(-c3ccccc3)c1)C2`, the Potency in assay [1] was over 11.4 µM; in assay [4], over 46 µM. For the same compound, the activity change, negative = inhibition in [2] is -23.1%. Further, in assay [3], the outcome was inactive. Moreover, the Potency entry in assay [5], in [6], in assay [7], in assay [8] and in assay [9] was “inactive” each time.

With `Cc1nc(Nc2ccc(S(=O)(=O)N3CCCCC3C)cc2)c2nnn(Cc3ccccc3)c2n1` (stereo not drawn), the Potency result in assay [10], in assay [6], in [7], in [8], in assay [9] and in assay [11] was “inactive” in each case.

Take `CC(C)=CCc1c(O)cc(O)c2c1O[C@H](c1ccccc1)CC2=O`: the Potency in assay [12] was 0.316 µM (active); in assay [14], 3.16 µM (active); in assay [16], 1 µM (active); in assay [9], 39.3 µM (active). Moreover, the Potency entry in assay [13], in assay [6], in [7] and in [8] was “inactive” each time. The result in assay [15] and in assay [17] was inactive.

For the compound `CN1CCN(c2ncc3nc(CCc4ccccc4)c(=O)n(Cc4cccs4)c3n2)CC1`, the Potency is over 11.4 µM in [1], 15.8 µM (active) in assay [12], over 9.22 µM in assay [19] and over 46 µM in [4]. Besides, the activity change, negative = inhibition in assay [2] was -5.44%; in assay [18], 4.5%. The Potency result in [13], in assay [6], in [7], in [8] and in [9] was “inactive” in each case. Also, the result in assay [15] was inactive.

For the compound `COc1ccccc1CN(C)CC(=O)Nc1ccccc1-c1ccccc1`, the Potency result in assay [6], in assay [7], in [8] and in assay [20] was “inactive” in each case.

`CN1CCN(c2ncc3nc(-c4cn(C)c5ccccc45)c(=O)n(CCC#N)c3n2)CC1`: the Potency is over 11.4 µM in assay [1]; 15.8 µM (active) in assay [12]; over 9.22 µM in [19]; over 46 µM in assay [4]; 3.16 µM (active) in assay [21]. In addition, the activity change, negative = inhibition was -1.18% in assay [2] and 23.5% in assay [18]. Further, the Potency entry in assay [5], in assay [22], in assay [23], in [6], in [7] and in assay [8] was “inactive” in each case. The Potency result in [9] was “inactive”. Besides, the compound was called inactive in [15].

As for `O=C(c1cnccn1)N1CCC[C@@]2(CCN(c3cccc(-c4ccccc4)c3)C2)C1`, the activity change, negative = inhibition in [2] is -18.4%; in assay [18], 7.34%. Further, the results for the Potency in assay [12], in assay [4] and in assay [14] were 25.1 µM (active), over 46 µM and 7.94 µM (active), respectively. Besides, the compound was classed as inactive in assay [3] and in assay [15]. Besides, the Potency entry in assay [13], in assay [6], in [7], in assay [8] and in assay [9] was “inactive” each time.

(Values after PubChem BioAssay (NCATS).)
